Inconclusive results are not listed. A number with no mark means an inactive call. Active and inactive are the calls of the source. Calls come from the whole dose curve; as a rule, active = well fitted cell-killing curve with a large enough effect; inconclusive = small, poorly fitted or top-dose-only effect, or effect the other way; inactive = no such curve, though single readings can be large or run the other way.
Potency is the fitted concentration of half-maximal effect.

This experiment can be described thus: Viability qHTS for spleen associated tyrosine kinase inhibitor (SYKi) drug resistant MV4-11 cells (AID 1963824). Note: nearly all actives have a fitted effect of over 35% in size. Particulars: SYKi-resistant MV4-11 viability, CellTiter-Glo, 72 h; series mostly up to 45 µM. Summed up:
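SYK-inhibitor-resistant MV4-11 AML cells were seeded at 500 per well onto compound and cultured 72 hours (37 °C, 5% CO2). CellTiter-Glo was then added, and after 10 min at room temperature, luminescence gave viability.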
Background: qHTS replaces the single test concentration by a dilution series.
As for `NCCCNc1ccc(Nc2nccc(Nc3cc(C4CC4)[nH]n3)n2)cc1`, the Potency is 0.164 µM (active). The same measure, in the same setting: to `Cc1cc2c(F)c(Oc3ncnn4cc(OCC(C)O)c(C)c34)ccc2[nH]1` (stereo not given) belongs 8.2 µM (active); to `Cc1ccccc1-n1c([C@H](C)Nc2nc(N)nc3nc[nH]c23)nc2cccc(C)c2c1=O`, 2.91 µM (active). With `COc1cccc(N2CCN(C3=Nc4c(F)cccc4[C@H](CC(=O)O)N3c3cc(C(F)(F)F)ccc3OC)CC2)c1`, the Potency is 18.4 µM (active). Take `COc1cnc(-c2ccc(Cn3c(CC(C)(C)C(=O)O)c(SC(C)(C)C)c4cc(OC[C@@H]5Cc6ccccc6N5C(C)=O)ccc43)cc2)nc1`: the Potency is 12.8 µM (active). For the compound `C=C1C(=O)O[C@@H]2C[C@H](C)[C@@H]3CC(=O)C(C)=C3C[C@H]12`, the Potency was 1.16 µM (active). On to `CCCCC1CCN(CCCN2C(=O)CCc3ccccc32)CC1`, for which the Potency is 2.59 µM (active). Regarding `C=C(C(=O)O)[C@@H]1CC=C2CCC[C@H](C)[C@@]2(C)C1`, the Potency result was “inactive”. With `CC1(C)CC[C@]2(C(=O)O[C@@H]3O[C@H](CO[C@@H]4O[C@H](CO[C@@H]5O[C@H](CO)[C@H](O)[C@H](O)[C@H]5O)[C@@H](O)[C@H](O)[C@H]4O)[C@@H](O)[C@H](O[C@@H]4O[C@H](CO)[C@@H](O)[C@H](O)[C@H]4O)[C@H]3O)[C@H](O)C[C@]3(C)C(=CCC4[C@@]5(C)CC[C@H](O[C@@H]6OC[C@@H](O)[C@H](O)[C@H]6O)[C@@](C)(C(=O)O)C5CC[C@]43C)[C@@H]2C1` (stereo not given in full), the viability, % of control was 90.5% [at 9.25 µM]. As for `C/C(=C/CO)CC[C@@H]1[C@@]2(C)CCC[C@](C)(C(=O)O)C2CC[C@@]1(C)O` (stereo not given in full), the Potency result is “inactive”. For the compound `CCC(C)/C=C(C)/C=C/C1=CC2=C(Cl)C(=O)C(C)(O)C(=O)C2(O)C(OC)O1` (stereo not given), the Potency is 10 µM (active). On to `COc1ccc([C@@]2(O)c3c(ccc4c3OC(C)(CCC=C(C)C)C=C4)NC(=O)[C@@H]2OC)cc1` (stereo not given in full), for which the Potency result was “inactive”. For the compound `CC1(C)NC2N(C1=O)c1ccccc1C2(O)CC(C(=O)O)n1cnc2ccccc2c1=O` (stereo not given), the Potency entry was “inactive”. In the case of `CC1(C)C=Cc2c(ccc3c2[N+]([O-])=C2C3(O)CC34NC(=O)C5(CCCN5C3=O)CC4C2(C)C)O1` (stereo not given), the Potency result was “inactive”. Turning to `CNc1cc2[nH]c(=O)n(-c3ccc(NC(=O)NS(=O)(=O)c4ccc(Cl)s4)cc3)c(=O)c2cc1F`, the Potency entry was “inactive”. For the compound `CC(=O)O[C@@H]1[C@@H](O)[C@H](C)O[C@@H](O[C@H]2[C@@H]3C=CO[C@@H](O[C@@H]4O[C@H](CO)[C@@H](O)[C@H](O)[C@H]4OC(C)=O)[C@@H]3[C@@]3(CO)O[C@@H]23)[C@@H]1OC(=O)/C=C/c1ccc(O)cc1`, the Potency result is “inactive”. The same measure, in the same setting: to `Cc1cc(N=Nc2ccc(S(=O)(=O)Nc3ccccn3)cc2)c(N)cc1O` belongs 2.59 µM (active).

With `CN(C)CCOC(C)(c1ccccc1)c1ccc(Cl)cc1` (stereo not given), the Potency was 16.4 µM (active). Turning to `CC1(C)CCCC2(C)C3=C(C(=O)OC3O)C(O)CC12` (stereo not given), the Potency entry was “inactive”. Still for that read-out and setting: to `O=C(Nc1ccn[nH]1)c1c(F)cccc1F` belongs “inactive”. As for `CCC(C)/C=C(C)/C=C/C(=O)C1CCC(O)C(C)(O)C1=O` (stereo not given), the Potency is 13 µM (active). Consider `COc1ccc(CC2NCCc3c2[nH]c2ccc(C)cc32)cc1OC` (stereo not given), for which the Potency was 7.31 µM (active). For `CC(C)(CO)c1cc2cc(NC(=O)C3(c4ccc5c(c4)OC(F)(F)O5)CC3)c(F)cc2n1CC(O)CO` (stereo not given), the Potency was 16.4 µM (active). For `CCCCCCCCCCCCCC#CC(=O)[C@@H]1COC(C)(C)N1C(=O)OC(C)(C)C`, the Potency entry is “inactive”. Same read-out and setting: next, `COc1ccccc1[C@@H]1C2=C(CC(C)(C)CC2=O)Nc2n[nH]c(C(F)(F)F)c21`: 23.1 µM (active).

In the case of `C=C1C(=O)OC2CC(C)=C(C(C)CCCOC(C)=O)C(OC(=O)CC(C)CC)C12` (stereo not given), the Potency is 2.52 µM (active).

Take `NS(=O)(=O)Nc1ncnc(OCCOc2ncc(Br)cn2)c1-c1ccc(Br)cc1`: the Potency is 14.6 µM (active). On the same count and under the same terms, to `CC(C)c1ccc(-c2cc(=O)c3ccccc3o2)cc1` belongs 13 µM (active); to `COC1OC(=O)C2=C1C1(C)CCCC(C)(C)C1CC2O` (stereo not given), “inactive”. `Cc1c(OCc2cccc(-c3ccc(C(=O)O)cc3)c2)cc2c(c1C)C(=O)C(C1CCCC1)C2` (stereo not given): the Potency entry was “inactive”.

On to `CCOc1ccc(S(=O)(=O)N2CCCCCC2)c2ccccc12`, for which the Potency was 20.6 µM (active). `CC(C)C1NC(=O)C2CCCN2C1=O` (stereo not given): the Potency entry is “inactive”.

Regarding `C/C=C1\[C@H](O[C@@H]2O[C@H](CO)[C@@H](O)[C@H](O)[C@H]2O)OC=C(C(=O)OC)[C@H]1CC(=O)OC[C@H]1O[C@@H](OCCc2ccc(O)cc2)[C@H](O)[C@@H](O)[C@@H]1O`, the Potency result is “inactive”. With `C[C@@H]1C[C@@H]([C@@H](O)C(C)(C)O)O[C@H]2C[C@@]3(C)C(=C12)C[C@H](O)[C@H]1[C@@]2(C)CCC(=O)C(C)(C)C2CC[C@@]13C` (stereo not given in full), the Potency is 1.26 µM (active). Regarding `CC(=O)OC1C(OC(=O)c2ccccc2)C2C(C)(C)CCC(OC(C)=O)C2(C)C23CCC(C)(C2)C(=O)CC13` (stereo not given), the Potency was 10 µM (active).

On to `O=c1cc(N2CCN(c3cccc(C(F)(F)F)c3)CC2)[nH]c(=O)n1C1CCCCC1`, for which the Potency entry is “inactive”. On to `COC(=O)[C@]1(C)CCC[C@@]2(C)C(=O)CC[C@H]3C(=O)C=C(CC[C@@H]21)C3O` (stereo not given in full), for which the Potency result is “inactive”. On to `CC1C(=O)CC2C3C(O)CC(C(=O)O)C12CC3(C)C` (stereo not given), for which the Potency was 20.6 µM (active). For the compound `CC(=O)N[C@@H](CC(=O)O)C(=O)N[C@@H](CCC(=O)O)C(=O)N[C@H](C(=O)N[C@@H](CC(=O)O)C(=O)Nc1ccc2c(C)cc(=O)oc2c1)C(C)C`, the Potency was 6.51 µM (active). Turning to `CCCCC(=O)O[C@]1(C(=O)CO)CC[C@H]2[C@@H]3CCC4=CC(=O)CC[C@]4(C)[C@H]3[C@@H](O)C[C@@]21C`, the Potency result is “inactive”.

For the origin of these results see PubChem BioAssay (NCATS).
